Consider 65 compounds from PubChem BioAssay AID588342 (National Center for Advancing Translational Sciences (NCATS), 2011).

The campaign covered roughly 360,000 compounds. About 25,000 (6.9%) were called active. Roughly 9% stayed inconclusive and do not appear here. The call rests on the fitted dose curve; in most records, active means well fitted inhibition curve with a large enough effect; inconclusive means small, poorly fitted or top-dose-only effect; inactive means flat fitted curve, though single readings scatter. What follows is part of a selection rich in actives, with near analogues and random picks from the rest.
Potency means the concentration at half of the fitted maximal effect.

Sequence of Luciferin 4-monooxygenase (Photinus pyralis) (P08659 whole entry, looked up): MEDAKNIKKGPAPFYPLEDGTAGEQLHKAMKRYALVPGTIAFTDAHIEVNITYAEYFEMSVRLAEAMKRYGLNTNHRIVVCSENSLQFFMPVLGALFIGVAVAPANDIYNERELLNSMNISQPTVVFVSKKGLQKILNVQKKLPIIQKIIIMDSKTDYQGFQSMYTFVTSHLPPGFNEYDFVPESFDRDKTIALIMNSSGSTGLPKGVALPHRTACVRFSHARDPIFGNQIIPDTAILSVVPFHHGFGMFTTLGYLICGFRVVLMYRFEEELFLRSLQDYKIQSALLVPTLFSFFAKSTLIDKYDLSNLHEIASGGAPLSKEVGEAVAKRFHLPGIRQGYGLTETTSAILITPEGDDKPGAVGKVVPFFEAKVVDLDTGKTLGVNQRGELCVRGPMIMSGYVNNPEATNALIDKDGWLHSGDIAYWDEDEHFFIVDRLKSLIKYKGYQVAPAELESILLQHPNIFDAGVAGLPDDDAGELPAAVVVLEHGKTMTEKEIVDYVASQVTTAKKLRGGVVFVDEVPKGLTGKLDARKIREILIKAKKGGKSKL

The experiment deals with Luciferin 4-monooxygenase (Photinus pyralis) (UniProt P08659). Put plainly: qHTS profiling assay for firefly luciferase inhibitor/activator using purifed enzyme and Km concentrations of substrates (counterscreen for miR-21 project). Further: nearly all actives have a fitted effect of over 55% in size.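 On activity change, negative = inhibition: plate controls were vehicle for no effect and reference inhibitor for full effect.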 The note with it: purified FLuc, luminescence inhibition; series mostly up to 57.5 µM; activity change, negative = inhibition: at the top concentration. The method, boiled down:
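Biochemical qHTS of compounds, final roughly 60 µM downward over six points, against 10 nM purified firefly luciferase using Km concentrations of substrates (10 uM D-luciferin, 10 uM ATP) in Tris acetate pH 7.5 buffer; luminescence output.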
For the compound `CCCC(=O)Nc1cc(C(=O)NCc2ccc(OC)cc2)ccc1S(=O)(=O)c1ccc(Cl)cc1`, the “activity change, negative = inhibition” value is -3.23% (inactive). On the same count and under the same terms, as for `COc1cc(OC)c(C2C=C(C(=O)O)Nc3ncnn32)cc1OC` (stereo not given), the figure is -6.74% (inactive); as for `CCC(C)NC(=O)c1ccc(NC(=O)CC2SC(N3CCCCC3)=NC2=O)cc1` (stereo not given), -2.3% (inactive). Still for that read-out and setting: the same measure for `O=C(COc1ncnc2c(Cl)cc(Cl)cc12)N1CCN(S(=O)(=O)c2ccccc2)CC1`: -0.709% (inactive); for `CC1=Nc2cc(C(=O)NCc3ccc(C)cc3)ccc2Sc2ccc(Cl)cc21`: -7.52% (inactive); for `COc1ccc(C(=O)NCc2ccc(C)cc2)cc1S(=O)(=O)N1CCCC1`: -0.328% (inactive).

On to `Cc1ccc(OCC(=O)Nc2ccc(N3CCN(C(=O)c4ccco4)CC3)cc2)c(C)c1`, for which the “activity change, negative = inhibition” value is 0.84% (inactive). As to `Cc1ccc(S(=O)(=O)NCCC(=O)Nc2cccc(S(N)(=O)=O)c2)cc1C`, the “activity change, negative = inhibition” value was -0.0392% (inactive). Same read-out and setting: as for `COc1ccccc1-c1nc(C(F)(F)F)c(OC)o1`, the figure is 5.71% (inactive); as for `CCOC(=O)c1c(C)[nH]c(C)c1S(=O)(=O)N1CCC(C(=O)Nc2ccc(C)c(Cl)c2)CC1`, 2.93% (inactive). On the same count and under the same terms, the same measure for `COc1cccc(NC(=O)C2CCN(c3cc(C)nc4c(-c5ccc(Cl)cc5)c(C)nn34)CC2)c1`: -6.24% (inactive). `CCCN(CCC)CCNC(=O)Cn1cnc2sc(C)c(S(=O)(=O)N3CCC(C)CC3)c2c1=O`: the “activity change, negative = inhibition” value was 0.958% (inactive). For `CC(C)CCNC(=O)Cn1c(=O)oc2cc(S(=O)(=O)N3CC(C)CC(C)C3)ccc21` (stereo not given), the “activity change, negative = inhibition” value is 1.69% (inactive). Still for that read-out and setting: the same measure for `Cc1cc(C)nc(NS(=O)(=O)c2ccc(NC(=O)c3cc(=O)c4ccc(C)c(C)c4o3)cc2)n1`: -19.3% (inactive). As for `Cc1nc2cc(NC(=O)NC3CC3)ccc2n1C`, the “activity change, negative = inhibition” value was -15% (inactive). Consider `COc1ccccc1N1CCN(C(=O)CSc2ncnc3c2cnn3-c2ccc(C)c(C)c2)CC1`, for which the Potency was 8.49 µM (active).

Take `CC(=O)NC(Cc1c[nH]c2ccccc12)C(=O)O` (stereo not given): the “activity change, negative = inhibition” value was 5.21% (inactive). Still for that read-out and setting: as for `CCCN1CN=C(NS(=O)(=O)c2ccc(NC(C)=O)cc2)NC1`, the figure is 0.883% (inactive). For the compound `COc1cccc(C(=O)Nc2nnc(S(=O)(=O)N(C)c3ccccc3)s2)c1`, the “activity change, negative = inhibition” value is -19.1% (inactive). With `Cn1c(=O)c2c(SCC(=O)N3CCc4ccccc43)nc(-c3ccc(Cl)cc3)nc2n(C)c1=O`, the “activity change, negative = inhibition” value was 0.741% (inactive). The same measure, in the same setting: as for `COc1ccc(C)cc1Nc1nc2ccccc2c2nnc(C)n12`, the figure is -5.86% (inactive); as for `CCN(C(=O)CSc1nnc2ccccn12)C1CCS(=O)(=O)C1` (stereo not given), 0.52% (inactive); as for `COc1cc(CNC(=O)c2cc3n(n2)CCCN(Cc2cccc(F)c2)C3=O)cc(OC)c1OC`, 4.25% (inactive).

Take `Cc1ccc2c(c1)c1ncnc(N3CCc4ccccc4C3)c1n2C`: the Potency was 13.5 µM (active). For `Cc1ccc(Cn2c(C)c3cnn(CC(=O)NCc4ccccc4)c(=O)c3c2C)cc1`, the “activity change, negative = inhibition” value was -15.1% (inactive). `CCOc1ccc(NC(=O)CSc2c3c(nc4ccccc24)CCCC3)cc1`: the “activity change, negative = inhibition” value was 0.835% (inactive). For the compound `Cc1ccc(NC(=O)CSc2nc3c([nH]c4ccccc43)c(=O)n2-c2ccccc2)cc1Cl`, the “activity change, negative = inhibition” value was 1.48% (inactive). Consider `COc1ccc(NC(=O)Cn2c(=O)n(Cc3ccc(C(=O)NCc4ccccc4Cl)cc3)c(=O)c3ccccc32)cc1`, for which the “activity change, negative = inhibition” value was -5.56% (inactive). As to `CCOc1cc(/C=C2\SC(N3CCCC(C)C3)=NC2=O)ccc1O` (stereo not given), the Potency was 9.53 µM (active). Consider `CCN(CC)c1ccc(/C=N/NC(=O)c2cnccn2)c(O)c1`, for which the Potency was 9.53 µM (active). In the case of `COC(=O)c1ccc(CSc2nc3cc(Cl)ccc3o2)cc1`, the “activity change, negative = inhibition” value was -11.3% (inactive).

For the compound `COC(=O)CN1C(=O)CSc2ccc(S(=O)(=O)Nc3cc(C)ccc3C)cc21`, the Potency entry was “inactive”. With `COc1ccccc1Nc1ncnc2c1oc1ccccc12`, the Potency was 13.5 µM (active).

In the case of `COc1ccc(/C=C2/C(=O)OCc3cc(OC)c(OC)cc32)c(OC)c1`, the Potency is 12 µM (active). The same measure, in the same setting: as for `COc1ccc(/C=N/NC(=O)c2ccc3c(c2)OCCO3)c(OC)c1`, the figure is 9.53 µM (active).

`COc1cccc(N(C(=O)c2snc(C(N)=O)c2N)C(C(=O)NCC2CCCO2)c2c[nH]c3ccccc23)c1` (stereo not given): the “activity change, negative = inhibition” value is -2.39% (inactive). The same measure, in the same setting: the same measure for `COc1ccc(NC(=O)CCN2C(=O)/C(=C/c3ccc4c(c3)OCO4)SC2=S)cc1`: 1.43% (inactive); for `NC(=O)CC[C@@H]1NC(=O)[C@@H]2CCCN2C(=O)c2cc([N+](=O)[O-])cc(F)c2NCCC[C@@H](C(N)=O)NC1=O`: -0.328% (inactive). Still for that read-out and setting: the same measure for `CN(CC(=O)NCC(c1ccccc1)N1CCCC1)S(=O)(=O)c1ccc(Cl)cc1` (stereo not given): 4.5% (inactive); for `O=C(Cn1c(=O)nc(-c2ccccc2)c2cc(Cl)ccc21)NCc1ccc(Cl)cc1`: 3.37% (inactive). Turning to `CCOC(=O)c1c(/N=C/C2C(=O)CC(C)(C)CC2=O)sc(C)c1C`, the “activity change, negative = inhibition” value is 3.4% (inactive). On the same count and under the same terms, the same measure for `Cc1nn(CC(=O)Nc2ccc(F)cc2)c(=O)c2ccccc12`: -0.402% (inactive). The same measure, in the same setting: the same measure for `CCn1cc(C(=O)NCc2ccc(C)cc2)c(=O)c2cc(S(=O)(=O)N3CCc4ccccc4C3)ccc21`: -5.12% (inactive); for `COc1ccccc1N1CC(C(=O)Nc2nnc(SCC(=O)NCC3CCCO3)s2)CC1=O` (stereo not given): 2.57% (inactive). As to `CC(C)CCNC(=O)CSc1nc2ccccc2nc1Cc1ccc(Cl)cc1`, the “activity change, negative = inhibition” value is -4.71% (inactive). The same measure, in the same setting: the same measure for `COCCCNC(=O)COc1cc(C)c(Cl)c(C)c1`: 0.797% (inactive); for `COc1ccc(C(=O)OCC(=O)Nc2cccc(C(C)=O)c2)cc1OC`: -4.57% (inactive); for `C/C(=N\O)C1(C)N(O)C(C)(C)C(c2ccc(Br)cc2)=[N+]1[O-]` (stereo not given): -3.47% (inactive).

For the compound `Cc1ccc(C(=O)Cn2cccn2)cc1`, the “activity change, negative = inhibition” value is 2.73% (inactive). The same measure, in the same setting: the same measure for `Fc1ccc(Nc2nc(SCc3ccccc3Cl)nc3ccccc23)cc1`: -16.5% (inactive); for `Cc1ccccc1-c1cc(C(=O)NCC2CC2)n(CC2CC(c3cccnc3)=NO2)n1` (stereo not given): -1.55% (inactive). In the case of `O=C(CSCc1ccc(Cl)cc1)N1CCN(Cc2ccc3c(c2)OCO3)CC1`, the “activity change, negative = inhibition” value is 1.28% (inactive). On the same count and under the same terms, as for `Cc1nn(-c2ccccc2)c(CC(C)(C)C(=O)O)c1C(=O)O`, the figure is -1.1% (inactive); as for `O=C(c1ccc(Cl)c(S(=O)(=O)N2CCCCC2)c1)N1CCCCCC1`, -0.389% (inactive). The same measure, in the same setting: as for `COc1ccccc1NC(=O)c1oc2ccccc2c1NC(=O)COc1ccccc1OC`, the figure is 4.13% (inactive); as for `Cc1cc(C)cc(NC(=O)c2cnc3sc(N4CCCC4)nn3c2=O)c1`, -2.76% (inactive); as for `COC(=O)c1cc(OC)ccc1-c1ccc(OC)cc1`, 0.668% (inactive). For the compound `O=C(CN1CCCCCC1)Nc1ccc(Br)cc1Br`, the Potency is 16.9 µM (active).

As to `CCOc1cccc2cc(-c3cn4c(n3)sc3cc(C)ccc34)c(=O)oc12`, the Potency is 0.426 µM (active). With `Cc1ccc(O)c(NC(=O)c2cc(-c3ccco3)on2)c1`, the Potency is 6.01 µM (active). Consider `CCOC(=O)C1CCN(c2ncnc3c2c(-c2ccccc2)cn3-c2cccc(C)c2)CC1`, for which the “activity change, negative = inhibition” value is 0.255% (inactive). In the case of `CSCCNC(=O)c1ccc2nc(Cc3ccccc3F)oc2c1`, the Potency is 19 µM (active).

Turning to `N#Cc1ccc(C2=CC(=O)C[C@H](c3ccc(Cl)cc3)C2)cc1`, the “activity change, negative = inhibition” value is -16.3% (inactive). For the compound `Cc1cccc(-n2ncc(Cl)c(Cl)c2=O)c1`, the “activity change, negative = inhibition” value is 0.614% (inactive). The same measure, in the same setting: as for `COc1ccc(S(=O)(=O)NCC(=O)NCc2cc(=O)n(C)c(=O)n2C)cc1F`, the figure is 4.13% (inactive).
